# pAkt inh = HTS Assay for Inhibitors of Akt Phophorylation: Primary Screen; Neuro2A IGF-stimulated pAkt S473 HTRF, 20 min; active compounds read low; 360,000 tested, 0.32% active; activity change, % for hits at 50 µM; in the data active means activity change below about -80%; inconclusive means mostly about -51% to -80%; further: on the % scale 0 is the no-effect control and ±100 the full control effect
#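 Single-point screen (50 µM final compound) in Neuro2A cells stimulated 20 min with 6 nM IGF at 37 deg C. After lysis, Ser473-phosphorylated Akt read by HTRF (ex 330 nm, em 615/665 nm) as the 665/615 ratio.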
# RGS4 inh = Inhibitors of Regulator of G Protein Signaling (RGS) 4: qHTS; Transcreener GDP fluorescence polarization, RGS4-accelerated GTP hydrolysis; Potency, µM (top dose mostly 114 µM), without a hit: at the top dose activity change, negative = inhibition, hits mostly inhibitors; 390,000 tested, 0.039% active; AID 504845, 2011; active means well fitted inhibition curve with a large enough effect; inconclusive means small, poorly fitted or top-dose-only effect; inactive means no such curve, though single readings can be large or run the other way; further: potency means the concentration at half of the fitted maximal effect; on the % scale 0 is the no-effect control and ±100 the full control effect; nearly all actives have a fitted effect of over 75% in size
#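 MLSMR compounds (23 nl, pin-transferred) preincubated 10 min at room temperature with a 500nM (2x) first reagent, then RGS4 at 900nM (2x) plus Transcreener GDP mix added; fluorescence polarization (620/688 nm) read before and after 90 min at 30 °C.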
# LDHA block = qHTS assay for inhibitors of human lactate dehydrogenase. L-lactate dehydrogenase A chain (Homo sapiens), P00338. purified LDHA, NADH/diaphorase-resazurin fluorescence; active compounds read low. activity change, % (values are at about 110 or 230 µM). 480,000 tested, 0.15% active; in the data active means activity change below about -30%; inconclusive means mostly about -25% to -30%;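 further: plate controls were DMSO wells for no effect and wells without enzyme for full effect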
#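 Human LDH5 (2 nM) was incubated with 0.06 mM NADH and 0.2 mM pyruvate for 5 min at room temperature in Tris pH 7.4. Remaining NADH was coupled through diaphorase/resazurin, and resorufin fluorescence was read at 0 and 20 min.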
# DRD3 agonist = qHTS of D3 Dopamine Receptor Agonist: qHTS; D(3) dopamine receptor (Homo sapiens), P35462; D3R DiscoveRx beta-arrestin cells, luminescence, 90 min; max activation, %; 410,000 tested, 0.58% active; AID 652048, 2013; in the data active means max activation above about 30%; further: 0% is about no effect
#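 Cells at 1500/well, incubated overnight, then treated with pinned compounds (dopamine as control) for 90 min at 37 degrees C. DiscoveRx reagent added for 30 - 60 minutes at room temperature; luminescence read.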
# PI4K2A inh = qHTS for small molecular inhibitors of PI4K2A; Phosphatidylinositol 4-kinase type 2-alpha (Homo sapiens), Q9BTU6; purified PI4K2A, ADP-Glo luminescence, 1 h; active compounds read low; activity change, negative = inhibition, % at 76.9 µM; 420,000 tested, 0.13% active; AID 1346378, 2018; in the data active means activity change below about -50%; inconclusive means mostly about -30% to -49%;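 further: -100% = wells without enzyme as full effect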
# Target sequence (Q9BTU6 whole entry, looked up): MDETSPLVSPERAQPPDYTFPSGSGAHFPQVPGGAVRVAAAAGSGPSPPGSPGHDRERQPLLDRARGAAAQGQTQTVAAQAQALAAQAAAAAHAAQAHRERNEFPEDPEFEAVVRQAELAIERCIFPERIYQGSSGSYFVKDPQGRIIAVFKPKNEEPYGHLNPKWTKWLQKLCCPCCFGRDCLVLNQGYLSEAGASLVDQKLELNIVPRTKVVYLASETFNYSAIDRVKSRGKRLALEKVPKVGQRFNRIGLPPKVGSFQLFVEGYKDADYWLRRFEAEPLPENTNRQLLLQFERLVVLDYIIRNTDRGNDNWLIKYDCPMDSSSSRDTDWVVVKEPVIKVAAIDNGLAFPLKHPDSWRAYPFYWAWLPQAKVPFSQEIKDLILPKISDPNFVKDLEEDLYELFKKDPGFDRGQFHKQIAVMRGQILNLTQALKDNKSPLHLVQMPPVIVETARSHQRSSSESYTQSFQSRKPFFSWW
#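 ADP-Glo luminescence measured ADP generated by PI4K2A enzyme (4 ug/mL before mixing) with 1.2 mM PI substrate (pre-mix) and 300 microM ATP (pre-mix). Tris pH7.5 buffer with MgCl2, Triton X-100; 1 h reaction at ambient temperature.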
# D3 antag = qHTS of D3 Dopamine Receptor Antagonist: qHTS. 360,000 tested, 2.5% active. D3R cells, DiscoveRx beta-arrestin luminescence, antagonist mode; active compounds read low. D(3) dopamine receptor (Homo sapiens), P35462. AID 652054, 2013. max response, negative = inhibition, %; in the data active means max response below about -50%; inconclusive means no clear call, values can overlap the other calls; further: on the % scale 0 is the no-effect control and ±100 the full control effect
#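 Cells expressing the human receptor were seeded at 1500 cells/well, incubated overnight at 37 degrees C in 5% CO2, then exposed to library compounds with dopamine controls for 90 minutes at 37 degrees C before luminescent detection.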
# Starred values were filed as active, the others as inactive; i = inactive; ? = inconclusive; . = no result given; ! = not confirmed by another sample; [ ] = dose if it differs, or a comment. Hits are enriched below; roughly 2.8% of the tested compounds scored in any of these assays.
SMILES,pAkt inh,RGS4 inh,LDHA block,DRD3 agonist,PI4K2A inh,D3 antag
FC(F)(F)c1ccccc1CNCc1ccco1,.,.,4.8,.,.,.
CNC[C@H](CC1CCCCC1)NC[C@H](CO)NCCc1cccc(C(F)(F)F)c1,i,30.3%,-1.1,-35.1,4.0,-84.0*
COc1cc2c3cc1OCc1c(O)c(OC)cc4c1C(Cc1ccc(cc1)Oc1cc(ccc1O)CC3N(C)CC2)N(C)CC4 (centres undefined),.,12.4%,.,.,.,.
N#CC1=C(c2ccccc2)/C(=C/c2ccccc2)OC1=O,i,?,-6.5,-10.7,-5.4,-59.3*
CSc1cccc(NC(=S)N(CCCN2CCCC2)Cc2cccs2)c1,i,-14.6%,-7.7,-20.3,2.6,-64.4*
CNS(=O)(=O)c1ccc(CCC(=O)N2CCN(c3ccccc3OC)CC2)cc1,i,11.8%,-0.7,36.9*,-11.1,38.8
Cc1nn(C(C)C(=O)c2cccc(Cl)c2)c(C)c1[N+](=O)[O-] (centres undefined),i,-23.4%,-3.9,1.3,-1.7,11.2
CCc1ccc(Nc2nc(-c3cc4cccc(OC)c4oc3=O)c(CC)s2)cc1,.,-9.4%,3.7,50.2*,-1.4,.
O=c1c2cc(N3CCOCC3)ccc2[nH]c(=S)n1CCCN1CCCC1,i,4.1%,-1.7,-10.5,-3.6,-72.9*
Cc1ccccc1CSc1nc2nc[nH]c2c(=O)[nH]1,.,.,-7.5,.,.,.
Cn1cnc2c1c(=O)n(Cc1cccc(Cl)c1)c(=O)n2C,i,-26.3%,-32.4*!,10.0,-8.3,?
CCOc1ccc(NC(=O)c2nc(S(=O)(=O)Cc3ccc(F)cc3)ncc2Cl)cc1,.,.,-3.5,.,.,.
Cc1ccc2nc(N3CCN(Cc4nnnn4Cc4ccccc4)CC3)c(C#N)cc2c1,i,1.1%,-1.7,-0.1,5.4,-73.7*
CCOC(=O)C1C(=O)NC(N2CCN(Cc3ccccc3)CC2)=NC1c1ccco1 (centres undefined),i,21.0%,-9.0,-1.0,3.3,5.0
Cc1ccccc1NC(=O)CCN1CCc2ccccc2C1,i,-29.7%,-2.5,-5.7,2.9,-79.1*
O=C(c1ccccc1)c1ccc(OCC(O)CN2CCCCC2)cc1 (centres undefined),i,10.3%,-0.7,2.3,7.8,-66.6*
[N-]=[N+]=Nc1ccc(C(=O)CSC[C@H](NC(=O)CC[C@H](N)C(=O)O)C(=O)NCC(=O)O)cc1,.,3.36µM*,.,.,2.0,.
O=C(Nc1nccs1)c1sccc1-c1ccccc1,.,.,2.5,.,.,.
COc1ccc2c(c1)Cc1sc(NC(=O)c3cccc(C)c3)nc1-2,.,?,27.0,-13.4,-54.0*,.
O=C(NC1CCN(Cc2ccccc2)CC1)c1ccccc1Cl,i,-7.2%,-6.5,-6.3,-2.9,?
CCCc1nc2ccccc2c(C(=O)OCC(=O)NC)c1CC,.,.,6.3,.,.,.
CCOC(=O)c1oc2ccc(CNCCO)c(Cl)c2c1C,i,12.3%[11.4 µM],-6.6,-16.9,-3.8,-53.9*
COc1cc(NC(=O)[C@H](C)n2c(=O)[nH]c3ccccc3c2=O)cc(OC)c1,.,.,8.4,.,.,.
O=C(/C=C/Nc1ccccc1)c1ccc(Cl)cc1Cl,i,-12.9%,2.5,-8.9,-8.2,0.0
O=C(COc1ccccc1F)Nc1nn2cc(-c3ccccc3)nc2s1,.,.,-2.5,.,.,.
SMILES,pAkt inh,RGS4 inh,LDHA block,DRD3 agonist,PI4K2A inh,D3 antag
O=C(CCN1CCN(c2ccccc2F)CC1)Nc1ccc2c(c1)OCO2,i,18.2%,1.0,40.4*,-6.6,314.3
CSc1ccc(/C=C/C(=O)Nc2ccccc2)cc1,i,-5.4%,-1.8,-8.4,-51.8*,6.6
COc1ccc(-c2cc(C(F)(F)F)nc(N3CCN(Cc4ccccc4)CC3)n2)cc1,.,.,-3.0,.,.,.
COC(=O)C1=C(C)N(CC(C)C)C(=O)NC1c1ccc(Br)s1 (centres undefined),.,.,15.8,.,.,.
COCCNc1oc(-c2cccc(Cl)c2)nc1S(=O)(=O)c1ccc2c(c1)OCCO2,.,.,-3.0,.,.,.
Cc1ccc(C)n1-c1c(C(=O)NCCN2CCN(C)CC2)sc2ncccc12,.,.,-0.3,.,.,.

# Screening results: PubChem, National Center for Advancing Translational Sciences (NCATS)
